Compound activity: PubChem BioAssay, several laboratories
Sampled rows, rich in hits. Any-hit rate of the full collection: about 10%.
Lmaj promast – Leishmania major promastigote growth inhibition, primary screen; inhibition, % at 10 µM; hit rate 9% among 200,000; Leishmania major promastigotes, resazurin fluorescence viability; AID 1063, 2008; in the data active = inhibition above about 50%;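 also: promastigotes grown with compound for 44 hours at 28 °C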
p97 ATPase inh – inhibitors of human p97 ATPase, primary screen, biochemical; AID 1481, 2009; Transitional endoplasmic reticulum ATPase (Homo sapiens), P55072; hit rate 0.42% among 220,000; inhibition, % at 8 µM; recombinant p97 ATPase, Kinase-Glo ATP luminescence, 3 h; in the data active = inhibition above about 15%
bCat KO growth – primary screen for growth suppressors in beta-catenin knockout HCT116 cells (colon tumor, human); viability, % at 10 µM; hit rate 1.5% among 140,000; HCT116 beta-catenin knockout viability, CellTiter-Glo, 60 h; hits give low values; AID 818, 2007;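 active = viability at or under a set limit, the compound median less 4 SD, cut at about 6% in these data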
ROMK mod – ROMK potassium channel modulators, primary screen, cell-based, thallium flux, MLSMR library; ATP-sensitive inward rectifier potassium channel 1 (Homo sapiens), P48048; B-score at 10 µM; Tet-inducible ROMK, thallium flux fluorescence; actives lie on both sides; hit rate 2% among 130,000; AID 1918, 2009;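 active = signal ratio slope over the read window, or its plate-corrected B-score, at least 3 SD from the plate mean, either direction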;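 also: B-score of the F/F0 ratio slope over 7 to 12 s after thallium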
Target sequence (P48048 whole entry, looked up): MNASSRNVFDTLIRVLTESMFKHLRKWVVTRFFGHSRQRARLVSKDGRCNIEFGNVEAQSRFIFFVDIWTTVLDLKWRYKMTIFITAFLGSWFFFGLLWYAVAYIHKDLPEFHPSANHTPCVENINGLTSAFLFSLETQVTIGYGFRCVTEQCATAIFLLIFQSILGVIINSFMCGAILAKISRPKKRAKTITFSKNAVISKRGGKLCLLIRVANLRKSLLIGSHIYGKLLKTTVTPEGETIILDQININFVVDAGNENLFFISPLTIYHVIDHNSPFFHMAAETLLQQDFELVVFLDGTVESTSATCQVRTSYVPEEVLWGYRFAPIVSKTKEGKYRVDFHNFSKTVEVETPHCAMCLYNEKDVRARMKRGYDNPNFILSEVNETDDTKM
Insulin prom inh – inhibitors of insulin promoter-driven GFP, primary screen, imaging, TRM-6 cells (human fetal islet line), eGFP reporter, cell count; inhibition, % at 2 µM; reporter expression induced with tamoxifen; hit rate 0.9% among 130,000;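 active = inhibition above the mean plus 3 SD, with well images judged a real hit on visual review, cut at about 60% in these data, passing the limit was not always enough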
PTEN del growth – growth suppression of PTEN-null HCT116, primary screen, cell-based, CellTiter-Glo | HCT116 PTEN-null viability, 60 h; hits give low values | viability, % at 10 µM | hit rate 1.2% among 140,000 | AID 827, 2007;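 active = viability at or below a set limit, 4 SD under the median of all tested compounds, cut at about 3.7% in these data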;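 also: PTEN knockout HCT116 line with beta catenin targeted HCT116 as companion control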
Large screens that a line does not name were inactive.

Cc1cc(C(=O)NCc2ccc(S(N)(=O)=O)cc2)ccc1[N+](=O)[O-]	none
CCCC(=O)NC(c1ccc(N(C)C)cc1)c1c(O)ccc2ccccc12 (stereo unspecified)	Lmaj promast 100
COc1ccc2cc(C(=O)C3CCCN(Cc4cccc(C)n4)C3)ccc2c1 (stereo unspecified)	Lmaj promast 86 (no result: bCat KO growth, Insulin prom inh, PTEN del growth)
O=C(c1ccco1)N1CCN(c2ncnc3c2[nH]c2ccc(Cl)cc23)CC1	none
CCOc1ccccc1N(C(=O)Nc1ccc(Cl)cc1)C1=NCCS1	none (no result: ROMK mod, Insulin prom inh)
CS(=O)(=O)N1CCC(C(=O)NCc2ccc(Cl)cc2)CC1	none (no result: Lmaj promast, bCat KO growth, Insulin prom inh, PTEN del growth)
CC1CCCCN1S(=O)(=O)c1ccc(N(C(=O)c2cnccn2)C(C(=O)NC2CCCC2)c2cccs2)cc1 (stereo unspecified)	Lmaj promast 93
O=C(Nc1ccc(OCc2ccccc2)cc1)Nc1ccccc1C(=O)NCCCN1CCOCC1	none (no result: Lmaj promast, bCat KO growth, ROMK mod, Insulin prom inh, PTEN del growth)
Clc1ccc2c(NCc3ccco3)ncnc2c1	Insulin prom inh 79 (no result: ROMK mod)
COc1ccc(NCc2nc3ccccc3n2CCOc2ccc(C)cc2)cc1	Lmaj promast 91
O=C(COC(=O)C1=COCCO1)NCc1ccc(Cl)cc1	none (no result: bCat KO growth, PTEN del growth)
S=C(c1ccc(-c2cc(Cl)ccc2Cl)o1)N1CCCCC1	Lmaj promast 54.4
CCOc1cc(-c2noc(-c3cccnc3)n2)ccc1OC	none (no result: Insulin prom inh)
Cc1cc(C)cc(NC(=S)NCC2CCN(C(C)c3ccccc3)C2)c1 (stereo unspecified)	Lmaj promast 71.8 (no result: bCat KO growth, Insulin prom inh, PTEN del growth)
COc1ccc(C(=O)NCC(=O)N/N=C/c2cccc(OC(=O)c3ccco3)c2)cc1OC	none (no result: bCat KO growth, Insulin prom inh, PTEN del growth)
O=C(NC1CCCC1)C(c1ccsc1)N(Cc1ccco1)C(=O)Cc1cccs1 (stereo unspecified)	Lmaj promast 62.3 (no result: ROMK mod)
Oc1ccc(/C=N/Nc2cc(N3CCOCC3)nc(N3CCOCC3)n2)cc1O	bCat KO growth 3.0
O=C(NCC1CCCO1)C(c1cccs1)N(Cc1ccccc1)C(=O)c1ccc(-c2ccccc2)[nH]1 (stereo unspecified)	Lmaj promast 68.1
COc1ccc(C)cc1NC(=O)C(Sc1nnnn1C)c1ccccc1 (stereo unspecified)	none (no result: bCat KO growth, Insulin prom inh, PTEN del growth)
CCOC(=O)NC(O)C(=O)c1cccs1 (stereo unspecified)	none (no result: Insulin prom inh)
Cc1ccc(NC(=S)NC(NC(=O)c2ccccc2)C(Cl)(Cl)Cl)c(C)c1 (stereo unspecified)	Lmaj promast 96
COc1ccc(S(=O)(=O)Nc2ccccc2C(F)(F)F)cc1	none
S=C(Nc1ccccc1Cl)N(CCCN1CCOCC1)Cc1ccco1	Lmaj promast 85
Cc1[nH][nH]c(=O)c1C(c1c(C)[nH][nH]c1=O)c1cn(Cc2ccc(F)cc2)c2ccccc12	Lmaj promast 99, p97 ATPase inh 26, ROMK mod -4.8
CCN(CC)S(=O)(=O)c1cc(NC(=O)C(C)OC(=O)c2[nH]c(C)c(C(C)=O)c2C)ccc1C (stereo unspecified)	Lmaj promast 95 (no result: ROMK mod)
O=[N+]([O-])c1cccc(-c2ncc3ccccn23)c1	none (no result: bCat KO growth, PTEN del growth)
Cc1ccc(-c2cn(-c3ccc(SC(F)F)cc3)c3[n+]2CCC3)cc1	Lmaj promast 98.5
O=C(COC(=O)c1ccccc1Nc1ccc(SC(F)F)cc1)NC1CC1	Lmaj promast 61 (no result: ROMK mod)
Cc1ccc(C(=O)N2CCN(c3ccc([N+](=O)[O-])c(NCc4cccnc4)c3)CC2)cc1	Lmaj promast 57 (no result: Insulin prom inh)
COc1ccc2c(c1)c(=O)c(C(=O)c1ccccc1)cn2Cc1ccc(C)cc1	Lmaj promast 52
O=C(CN1CCCc2ccccc21)N/N=C/c1ccc(O)cc1O	Lmaj promast 98 (no result: Insulin prom inh)
Cc1cccc(C)c1OCC(O)CN (stereo unspecified)	none (no result: ROMK mod)
O=S(=O)(c1ccc(Cl)c(NC(=S)N/N=C/c2ccc(O)cc2)c1)N1CCOCC1	Lmaj promast 88.3 (no result: ROMK mod)
O=C(Nc1nc(-c2cc3ccccc3oc2=O)cs1)c1ccc(Br)o1	none
CN1CCN(CC(=O)NN(Cc2ccccc2)c2ccccc2)CC1	none (no result: Lmaj promast, bCat KO growth, ROMK mod, Insulin prom inh, PTEN del growth)
Cc1cc(C)c(S(=O)(=O)NCC(CCC(=O)O)C(F)(F)F)c(C)c1 (stereo unspecified)	none (no result: bCat KO growth, PTEN del growth)
Cn1c(OCc2ccc3c(c2)OCO3)nc2c1c(=O)n(Cc1cccc(Cl)c1)c(=O)n2C	none (no result: bCat KO growth, PTEN del growth)
CCCOc1ccc(OCCn2nc(C(=O)O)c3ccccc3c2=O)cc1	none (no result: bCat KO growth, PTEN del growth)
CC1(C)CC(N2CCCC2)=CC(=[N+]2CCCCC2)C1	Lmaj promast 99.8 (no result: bCat KO growth, PTEN del growth)
COc1ccccc1CNC(=O)C(Cc1c[nH]c2ccccc12)NC(=O)OCc1ccccc1 (stereo unspecified)	Lmaj promast 99
C(=C\c1ccccc1)/CN1CCN(C(c2ccccc2)c2ccccc2)CC1	none (no result: ROMK mod)
Cc1ccc(C(=O)NC2CC3CCCC(C2)N3C(=O)NC2CCCCC2)cc1 (stereo unspecified)	none (no result: ROMK mod)
Cc1ccc(C)c(NC(=S)NC2CC3CCC(C2)N3Cc2ccco2)c1 (stereo unspecified)	none (no result: ROMK mod, Insulin prom inh)
O=C(/C=C/c1cn(-c2ccccc2)nc1-c1cccs1)NCCN1CCOCC1	none (no result: Lmaj promast, bCat KO growth, ROMK mod, Insulin prom inh, PTEN del growth)
Cc1nn(-c2ccccc2)c(C)c1/C=N/NC(=O)CSc1nnc(SCc2cccc3ccccc23)s1	Lmaj promast 97
C=CCn1c(=O)[nH]c2cc(C(=O)N3CC=C(c4ccccc4)CC3)ccc2c1=O	none (no result: bCat KO growth, Insulin prom inh, PTEN del growth)
C=CCN1C(=O)C2(NNc3ccccc3O2)c2ccccc21 (stereo unspecified)	none
O=C(NC(=S)Nc1cccc(C(F)(F)F)c1)c1csnn1	ROMK mod 8.8 (no result: bCat KO growth, Insulin prom inh, PTEN del growth)
CN1C(CC(=O)Nc2ccc(Cl)cc2Cl)c2ccccc2CC1(C)C (stereo unspecified)	none (no result: Lmaj promast, bCat KO growth, ROMK mod, Insulin prom inh, PTEN del growth)
CCOC(=O)N1CCC(N2C(=O)c3ccccc3C2Nc2cc(C(=O)OC)cc(C(=O)OC)c2)CC1 (stereo unspecified)	Lmaj promast 62 (no result: ROMK mod, Insulin prom inh)
CCN1CCCC1CNc1ncnc2c1[nH]c1ccc(Cl)cc12 (stereo unspecified)	Lmaj promast 96
CC(=O)Nc1cccc(-c2csc(NCc3ccccc3)n2)c1	none (no result: bCat KO growth, Insulin prom inh, PTEN del growth)
CCc1nc(C)cn1S(=O)(=O)c1cc(Br)c(C)cc1OC	Lmaj promast 99
O=C1CCCN1CCCNc1ncnc2c1[nH]c1ccc(Cl)cc12	Insulin prom inh 81 (no result: ROMK mod)
COc1ccc(C(O)C(CN2CCOCC2)c2ccccc2)cc1F (stereo unspecified)	Lmaj promast 86 (no result: ROMK mod)
O=C(NCC1OCCCN1S(=O)(=O)c1cc(F)ccc1F)C(=O)NC1CCCCC1 (stereo unspecified)	none (no result: bCat KO growth, PTEN del growth)
Cc1ccc(C)c(N2C(=O)c3cc(N4CCOCC4)c([N+](=O)[O-])cc3C2=O)c1	Lmaj promast 55
COc1cc2c(cc1NC(=S)NC(=O)/C=C/c1ccc(OC)c(OC)c1)oc1ccccc12	none (no result: ROMK mod)
Cc1cc(Cl)ccc1NC(=S)N(CCCN1CCOCC1)Cc1cccs1	none (no result: Insulin prom inh)
O=C(Cn1cnc2cc([N+](=O)[O-])ccc2c1=O)NCc1ccccc1	Lmaj promast 59.9 (no result: bCat KO growth, Insulin prom inh, PTEN del growth)
CCOc1ccc(C(C)NC(=O)C2CCC2)cc1 (stereo unspecified)	none
CC(=O)c1ccc(N2CCN(C(=O)Nc3ccc(Cl)cc3)CC2)cc1	none (no result: bCat KO growth, PTEN del growth)
O=C(Nc1cccc([N+](=O)[O-])c1)c1cnccn1	Lmaj promast 65
O=C(N/N=C1\CCCc2c1[nH]c1ccc([N+](=O)[O-])cc21)c1ccncc1	none (no result: ROMK mod, Insulin prom inh)
CCCn1nnc(NC(=S)NC(=O)/C=C/c2ccco2)n1	none (no result: Lmaj promast, bCat KO growth, ROMK mod, Insulin prom inh, PTEN del growth)
Fc1ccc2[nH]c3c(N4CCN(C5CCCCC5)CC4)ncnc3c2c1	Lmaj promast 84.8
